Test [1] is described as follows: qHTS assay to identify aromatase inhibitors - cell viability counter screen (AID 743084).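 Note: cells stimulated with testosterone during compound exposure; nearly all actives have a fitted effect of over 55% in size.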 Note: potency is the fitted concentration of half-maximal effect. Background: qHTS replaces the single test concentration by a dilution series.
Test [2] can be described thus: qHTS assay to identify small molecule that activate the aryl hydrocarbon receptor (AhR) signaling pathway - cell viability counter screen (AID 743086). Note: series mostly up to about 70 µM; nearly all actives have a fitted effect of over 45% in size. An outline of the steps: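 Cytotoxicity counter screen: CellTiter-Fluor signal (30 min, 37 C) in 4000 HepG2 cells/well carrying the DRE-luciferase reporter, following 24 h compound exposure at 37 C.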
For test [3], the target named is Peroxisome proliferator-activated receptor gamma (Homo sapiens) (UniProt P37231). Briefly: qHTS assay to identify small molecule agonists of the peroxisome proliferator-activated receptor gamma (PPARg) signaling pathway (AID 743094; active = well fitted activation curve with a large enough effect in the signal ratio in the repeat runs, not every such curve was filed as active; the % refers to the signal ratio). The method in brief: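 Agonist activity was taken from a beta-lactamase reporter (FRET substrate, 1 h at room temperature) in HEK293H cells carrying a PPARg UAS-bla construct. Compounds in DMSO were incubated 17 h at 37C after a 5 h cell pre-incubation.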

For test [4] the target is unchanged. In words: qHTS assay to identify small molecule antagonists of the peroxisome proliferator-activated receptor gamma (PPARg) signaling pathway (AID 743191; calls by dose curve; note: series mostly up to about 63 µM; nearly all actives have a fitted effect of over 30% in size). The method in brief:
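Beta-lactamase reporter under UAS control in HEK293H PPARg-bla cells; compound treatment 17 h at 37C. Read-out: fluorescence intensity after 1 h room-temperature incubation with LiveBLAzer B/G FRET substrate.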

The nature of test [5]: qHTS assay to identify small molecule antagonists of the peroxisome proliferator-activated receptor gamma (PPARg) signaling pathway - cell viability counter screen (AID 743194). Note: nearly all actives have a fitted effect of over 55% in size. The method in brief: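 Viability was measured as CellTiter-Glo luminescence in GeneBLAzer PPARg UAS-bla HEK293H cells. These cells had been exposed 17 h at 37 C to compounds together with rosiglitazone at 50 nM final, with the beta-lactamase readout taken in the same wells.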

Test [6] can be described thus: qHTS assay for small molecule agonists of the antioxidant response element (ARE) signaling pathway (AID 743202; active = well fitted activation curve with a large enough effect in the signal ratio in the repeat runs, not every such curve was filed as active; the % refers to the signal ratio). An outline of the steps: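 After 16 hours of compound treatment at 37 C, HepG2 cells with a stably integrated ARE-driven beta-lactamase reporter were loaded 2 hours at room temperature with LiveBLAzer B/G FRET substrate and fluorescence intensity measured.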

Test [7] can be described thus: qHTS assay for small molecule agonists of the antioxidant response element (ARE) signaling pathway - cell viability counter screen (AID 743203; calls by dose curve; note: nearly all actives have a fitted effect of over 55% in size; note: potency is the fitted concentration of half-maximal effect). An outline of the steps: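 Viability counter screen: CellTiter-Glo luminescence, read after 30 min at room temperature, in ARE-bla HepG2 wells. Compound exposure lasted 16 h at 37C/5% CO2, following a 5 h pre-incubation of the cells after plating.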

A short description of test [8]: qHTS assay for small molecule activators of the heat shock response signaling pathway - cell viability counter screen (AID 743209). Note: nearly all actives have a fitted effect of over 50% in size. Note: potency is the fitted concentration of half-maximal effect. An outline of the steps:
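Cytotoxicity counter screen run in the same wells as the heat-shock bla reporter assay: HeLa HSE-bla cells, 5 h compound exposure at 37 C, viability read by CellTiter-Glo luminescence.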

Test [9] is described as follows: qHTS assay for small molecule activators of the heat shock response signaling pathway (AID 743210; active = well fitted activation curve with a large enough effect in the signal ratio in the repeat runs, with a control signal flat, not every such curve was filed as active; the % refers to the signal ratio; note: series mostly up to about 63 µM). The method in brief: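 Compound exposure lasted 5 h at 37 C in HeLa cells carrying a heat-shock-element-driven beta-lactamase reporter. Read-out: fluorescence intensity after 2.5 h room-temperature loading with LiveBLAzer B/G FRET substrate.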
The nature of test [10]: qHTS assay to identify small molecule agonists of the peroxisome proliferator-activated receptor delta (PPARd) signaling pathway - cell viability counter screen (AID 743211). Note: nearly all actives have a fitted effect of over 55% in size. An outline of the steps:
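qHTS cell viability: PPARd-bla HEK293H; 17 h cpd, 37C; CellTiter-Glo, luminescence at 30 min RT.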

For test [11], the target named is Peroxisome proliferator-activated receptor delta (Homo sapiens) (UniProt Q03181). Briefly: qHTS assay to identify small molecule agonists of the peroxisome proliferator-activated receptor delta (PPARd) signaling pathway (AID 743212; calls by dose curve;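 note: HEK293H cells with PPARd UAS beta-lactamase reporter GeneBLAzer system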). The method in brief:
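Beta-lactamase reporter readout: a ratiometric FRET signal from the LiveBLAzer substrate after 2 h at room temperature. Compound exposure at 37 °C in PPARδ-bla HEK293H cells driven by an upstream activator sequence.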

Test [12] in a line: qHTS assay to identify small molecule antagonists of the peroxisome proliferator-activated receptor delta (PPARd) signaling pathway - cell viability counter screen (AID 743213). Note: nearly all actives have a fitted effect of over 50% in size. Note: potency is the fitted concentration of half-maximal effect. The method in brief:
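HEK293H cells with the PPARd UAS-bla reporter, co-treated 17 h at 37 C with compounds and L165041 (300 nM final), were lysed with CellTiter-Glo. Luminescence indicated viable cell content.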

Test [13] concerns the target Peroxisome proliferator-activated receptor delta (Homo sapiens) (UniProt Q03181). In words: qHTS assay to identify small molecule antagonists of the peroxisome proliferator-activated receptor delta (PPARd) signaling pathway (AID 743215; active = well fitted inhibition curve with a large enough effect in the signal ratio in the repeat runs, not every such curve was filed as active; the % refers to the signal ratio;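 note: cells stimulated with agonist L165041 at 300 nM final during compound exposure; series mostly up to about 62 µM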). An outline of the steps: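 Agonist L165041 (300 nM final) added with compound to PPARd-bla HEK293H UAS-bla reporter cells; 17 h incubation at 37 C. Read-out: LiveBLAzer FRET substrate, 2 h at room temperature, fluorescence intensity.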

A short description of test [14]: qHTS assay to identify small molecule agonists of the farnesoid-X-receptor (FXR) signaling pathway - cell viability counter screen (AID 743218). Note: nearly all actives have a fitted effect of over 45% in size. Note: potency is the fitted concentration of half-maximal effect. An outline of the steps:
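Viability counter screen in the same wells: CellTiter-Glo luminescence, 30 min room-temperature incubation, measured after the beta-lactamase read. Cells were GeneBLAzer FXR-UAS-bla HEK 293T, compound-treated 16 h at 37C.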

The nature of test [15]: qHTS assay to identify small molecule antagonists of the farnesoid-X-receptor (FXR) signaling pathway - cell viability counter screen (AID 743221; active = well fitted cell-killing curve with a large enough effect in the repeat runs, not every such curve was filed as active; note: nearly all actives have a fitted effect of over 50% in size; note: potency is the fitted concentration of half-maximal effect). An outline of the steps:
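After a 5 h settling period, FXR-bla HEK 293T cells receive compound and chenodeoxycholic acid (50 uM final) and incubate 16 h at 37 C; CellTiter-Glo luminescence, read after 30 min at room temperature, reports cell viability.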

For test [16], the target named is Vitamin D3 receptor (Homo sapiens) (UniProt P11473). In words: qHTS assay to identify small molecule agonists of the vitamin D receptor (VDR) signaling pathway (AID 743222; calls by dose curve). The method in brief:
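Agonist mode, beta-lactamase reporter: fluorescence from LiveBLAzer B/G FRET substrate (2 h, room temperature) read after 16 h compound treatment at 37 C of VDR-bla cells, which were pre-incubated 4 h after seeding.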

The target is the same in test [17]. In words: qHTS assay to identify small molecule antagonists of the vitamin D receptor (VDR) signaling pathway (AID 743223; active = well fitted inhibition curve with a large enough effect in the signal ratio in the repeat runs, not every such curve was filed as active; the % refers to the signal ratio). An outline of the steps:
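Reporter line VDR-bla; stimulus 1alpha,25-(OH)2 vitamin D3, 3 nM final; compound co-addition, 16 h 37C/5% CO2; LiveBLAzer B/G substrate 2 h RT; fluorescence intensity.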

Test [18] addresses Aryl hydrocarbon receptor (Homo sapiens) (UniProt P35869). Briefly: qHTS assay to identify small molecule that activate the aryl hydrocarbon receptor (AhR) signaling pathway (AID 743085).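 Note: HG2L7.5c1 human HepG2 liver cells with stably integrated DRE-driven firefly reporter; series mostly up to about 70 µM; nearly all actives have a fitted effect of over 15% in size.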 The method in brief:
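AhR agonist activity is inferred from enhanced light output of a DRE-controlled firefly luciferase reporter in HepG2 cells, measured with ONE-Glo following 24 h treatment at 37C.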

Test [19] deals with Bile acid receptor (Homo sapiens) (UniProt Q96RI1). In words: qHTS assay to identify small molecule antagonists of the farnesoid-X-receptor (FXR) signaling pathway (AID 743217; active = well fitted inhibition curve with a large enough effect in the signal ratio in the repeat runs, not every such curve was filed as active; the % refers to the signal ratio). An outline of the steps: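 Antagonist mode: chenodeoxycholic acid at 50 uM final stimulates a UAS-driven beta-lactamase reporter in HEK 293T FXR-bla cells during 16 h, 37C compound exposure. Read-out is FRET substrate fluorescence after 2 h at room temperature.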

Test [20] shares this target. Briefly: qHTS assay to identify small molecule agonists of the farnesoid-X-receptor (FXR) signaling pathway (AID 743220; active = well fitted activation curve with a large enough effect in the signal ratio in the repeat runs, not every such curve was filed as active; the % refers to the signal ratio). The method in brief: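 FXR-UAS-bla HEK 293T cells carrying a UAS-driven beta-lactamase reporter were plated for 5 h at 37C/5% CO2, then exposed to DMSO-dissolved Tox21 10K compounds for 16 h at 37C. A LiveBLAzer B/G FRET substrate was loaded for 2 h at room temperature before fluorescence reading.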

These results are taken from PubChem BioAssay (Tox21).

Structures are written as SMILES. Where “and” joins values, the source holds several entries; their conditions need not be identical. Equal entries are not always repeated. Results filed as inconclusive are left out. Where a structure was tested more than once in an assay, its records may differ in their call. Calls of active or inactive are those of the source. Unless noted, calls come from the whole dose curve; as a rule, active = well fitted curve in the direction sought with a large enough effect in the repeat runs; inconclusive = weak or mixed curves; inactive = no such curve, though single readings can be large; an effect the other way counts as inactive or inconclusive.

Chain of Peroxisome proliferator-activated receptor delta (Homo sapiens) (Q03181 whole entry, looked up): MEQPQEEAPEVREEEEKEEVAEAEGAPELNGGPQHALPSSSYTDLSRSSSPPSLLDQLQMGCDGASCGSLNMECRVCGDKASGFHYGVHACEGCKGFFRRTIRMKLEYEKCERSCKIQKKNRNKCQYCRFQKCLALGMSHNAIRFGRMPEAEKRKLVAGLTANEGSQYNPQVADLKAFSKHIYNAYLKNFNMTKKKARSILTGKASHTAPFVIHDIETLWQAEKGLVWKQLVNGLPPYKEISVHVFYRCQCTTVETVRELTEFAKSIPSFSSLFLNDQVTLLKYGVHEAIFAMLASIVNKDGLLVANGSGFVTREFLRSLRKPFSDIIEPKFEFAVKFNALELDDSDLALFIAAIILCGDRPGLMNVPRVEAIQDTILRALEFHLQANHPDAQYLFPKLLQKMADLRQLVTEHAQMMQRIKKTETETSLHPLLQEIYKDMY
Chain of Aryl hydrocarbon receptor (Homo sapiens) (P35869 whole entry, looked up): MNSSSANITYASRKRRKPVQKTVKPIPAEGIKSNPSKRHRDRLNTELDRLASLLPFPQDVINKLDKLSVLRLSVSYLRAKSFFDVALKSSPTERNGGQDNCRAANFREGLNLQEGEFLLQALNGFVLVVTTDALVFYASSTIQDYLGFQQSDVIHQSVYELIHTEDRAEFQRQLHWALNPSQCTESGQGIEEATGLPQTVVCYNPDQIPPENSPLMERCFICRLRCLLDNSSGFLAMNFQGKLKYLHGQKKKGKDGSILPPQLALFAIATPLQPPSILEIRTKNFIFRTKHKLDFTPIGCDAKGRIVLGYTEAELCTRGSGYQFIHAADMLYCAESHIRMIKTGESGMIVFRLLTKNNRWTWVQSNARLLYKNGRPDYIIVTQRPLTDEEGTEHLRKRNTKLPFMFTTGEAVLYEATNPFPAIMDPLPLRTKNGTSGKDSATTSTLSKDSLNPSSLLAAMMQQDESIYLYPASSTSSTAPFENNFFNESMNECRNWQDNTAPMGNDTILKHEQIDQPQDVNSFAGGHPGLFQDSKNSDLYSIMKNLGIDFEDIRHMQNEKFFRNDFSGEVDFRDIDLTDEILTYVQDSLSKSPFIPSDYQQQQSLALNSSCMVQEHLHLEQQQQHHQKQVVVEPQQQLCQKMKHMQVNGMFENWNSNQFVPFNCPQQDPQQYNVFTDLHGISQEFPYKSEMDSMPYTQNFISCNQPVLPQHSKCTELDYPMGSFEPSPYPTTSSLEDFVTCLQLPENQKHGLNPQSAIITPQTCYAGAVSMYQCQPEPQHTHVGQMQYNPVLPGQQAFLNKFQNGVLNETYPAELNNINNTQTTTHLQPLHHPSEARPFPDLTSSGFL
Chain of Peroxisome proliferator-activated receptor gamma (Homo sapiens) (P37231 whole entry, looked up): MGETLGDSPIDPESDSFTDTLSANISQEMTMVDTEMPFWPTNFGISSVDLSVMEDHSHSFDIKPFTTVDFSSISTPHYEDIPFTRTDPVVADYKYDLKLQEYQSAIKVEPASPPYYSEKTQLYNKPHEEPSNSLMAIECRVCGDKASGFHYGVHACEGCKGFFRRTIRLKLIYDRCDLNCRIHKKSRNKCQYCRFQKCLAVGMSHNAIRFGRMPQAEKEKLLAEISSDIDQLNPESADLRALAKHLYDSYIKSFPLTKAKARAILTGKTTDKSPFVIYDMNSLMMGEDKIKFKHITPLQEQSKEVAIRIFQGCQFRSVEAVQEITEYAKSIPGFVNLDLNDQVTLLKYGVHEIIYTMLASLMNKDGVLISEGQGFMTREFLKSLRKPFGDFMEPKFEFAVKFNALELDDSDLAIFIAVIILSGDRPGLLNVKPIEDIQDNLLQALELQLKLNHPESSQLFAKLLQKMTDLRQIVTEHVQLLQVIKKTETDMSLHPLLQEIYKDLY
Chain of Bile acid receptor (Homo sapiens) (Q96RI1 whole entry, looked up): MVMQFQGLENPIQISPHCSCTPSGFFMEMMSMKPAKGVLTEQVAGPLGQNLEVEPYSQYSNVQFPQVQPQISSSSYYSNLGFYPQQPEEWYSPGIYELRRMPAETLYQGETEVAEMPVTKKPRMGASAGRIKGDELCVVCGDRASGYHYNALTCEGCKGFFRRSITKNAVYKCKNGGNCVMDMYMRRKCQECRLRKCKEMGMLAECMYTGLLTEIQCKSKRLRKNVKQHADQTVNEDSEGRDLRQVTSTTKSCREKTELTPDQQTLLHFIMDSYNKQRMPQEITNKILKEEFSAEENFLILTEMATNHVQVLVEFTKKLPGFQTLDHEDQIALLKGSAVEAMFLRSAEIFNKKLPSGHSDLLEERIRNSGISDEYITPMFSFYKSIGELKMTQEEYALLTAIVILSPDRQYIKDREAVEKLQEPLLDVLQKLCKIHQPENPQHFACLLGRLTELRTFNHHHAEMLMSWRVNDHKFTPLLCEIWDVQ
Chain of Vitamin D3 receptor (Homo sapiens) (P11473 whole entry, looked up): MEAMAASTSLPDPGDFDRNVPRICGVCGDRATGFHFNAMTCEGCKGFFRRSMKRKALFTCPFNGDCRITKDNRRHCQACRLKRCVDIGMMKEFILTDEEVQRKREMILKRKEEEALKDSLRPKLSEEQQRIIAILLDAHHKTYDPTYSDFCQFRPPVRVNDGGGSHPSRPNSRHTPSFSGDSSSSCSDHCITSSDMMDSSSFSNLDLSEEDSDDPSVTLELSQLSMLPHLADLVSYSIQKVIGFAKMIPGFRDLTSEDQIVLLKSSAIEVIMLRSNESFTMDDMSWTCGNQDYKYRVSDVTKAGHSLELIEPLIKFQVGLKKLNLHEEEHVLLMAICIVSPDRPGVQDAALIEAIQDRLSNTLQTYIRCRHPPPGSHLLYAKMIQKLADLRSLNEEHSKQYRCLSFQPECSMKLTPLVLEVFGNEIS

Regarding `CC(=O)Nc1ccc2c(c1)Cc1cc(NC(C)=O)ccc1-2`, the Potency result in [1], in test [2], in [4], in [5], in test [6] and in test [7] was “inactive” each time. In addition, the Potency result in test [8], in [10], in test [12], in test [14] and in test [15] was “inactive” each time. For the same compound, the result in [3], in test [9], in [11], in [13], in test [16] and in test [17] was inactive.
With `C=CC(=O)OCCCC`, the Potency result in test [1], in test [18], in test [2], in test [5], in test [6] and in [7] was “inactive” throughout. Further, the Potency result in test [8], in test [10], in test [12], in test [19], in test [14] and in test [15] was “inactive” throughout. In addition, the call in [9], in test [11], in test [13], in test [20], in test [16] and in [17] was inactive.
As to `O=C1CCc2ccccc2O1`, the Potency result in test [1], in test [2], in [4], in [5], in test [6] and in test [7] was “inactive” each time. Further, the Potency result in [8], in [10], in test [12], in test [14] and in [15] was “inactive” each time. In addition, the call in test [3], in test [9], in test [11], in test [13], in [16] and in [17] was inactive.
As to `CCCCCCCC/C=C\CCCCCCCC(=O)O`, the Potency entry in test [1], in [18], in test [2], in test [5], in [6] and in [7] was “inactive” in each case. In addition, the Potency result in test [10], in test [12], in test [19], in test [14] and in test [15] was “inactive” each time. For the same compound, the outcome in test [3], in [11], in test [13] and in [20] was inactive. In [8], the Potency entry was “inactive and 34.7 µM (active)”.
On to `[Na+]`, for which the Potency entry in test [1], in [2], in [4], in [5], in test [6] and in test [7] was “inactive” throughout. The Potency result in test [8], in test [10], in [12], in test [14] and in [15] was “inactive” in each case. Further, the compound was classed as inactive in [3], in [9], in test [11] and in test [13].
For the compound `C=C[C@@]1(C)CC(=O)[C@]2(O)[C@@]3(C)[C@@H](O)CCC(C)(C)[C@@H]3[C@H](O)[C@H](OC(C)=O)[C@@]2(C)O1`, the Potency entry in [1], in test [18], in test [2], in test [5], in test [6] and in [7] was “inactive” in each case. For the same compound, the call in test [3], in [9], in [11] and in test [16] was inactive. The Potency in test [8] is 24.5 µM (active) and inactive; in test [12], 9.77 µM (active); in test [14], 9.77 µM (active) and 8.41 µM (active); in test [15] it was 1.74 µM (active).
Consider `Cc1ccc(S(=O)(=O)O)cc1C`, for which the Potency entry in [1], in test [2], in test [4], in test [5], in test [6] and in test [7] was “inactive” throughout. Besides, the Potency entry in test [8], in [10], in test [12], in test [14] and in test [15] was “inactive” in each case. The outcome in test [3], in test [9], in [11], in test [13], in [16] and in test [17] was inactive.
As to `O=Cc1ccccc1C=O`, the Potency in [1] was 17.2 µM (active); in test [7] it was 12.2 µM (active) and inactive; in [12] it was 24.5 µM (active) and inactive. Besides, the Potency result in [18], in test [2], in [4], in test [6], in test [8] and in test [10] was “inactive” each time. The Potency result in test [14] and in [15] was “inactive” throughout. Moreover, the outcome in test [9], in [11] and in test [13] was inactive.
Regarding `CC1=CC(C)(C)Nc2ccccc21`, the Potency entry in test [1], in test [2], in test [4], in [5], in test [6] and in test [7] was “inactive” throughout. For the same compound, the Potency result in test [8], in test [10], in test [12], in test [14] and in [15] was “inactive” in each case. The outcome in [3], in test [9], in test [11], in [13] and in test [16] was inactive.
For the compound `C=CN1CCCC1=O`, the Potency entry in test [1], in test [2], in test [4], in test [5], in test [6] and in [7] was “inactive” each time. Further, the Potency entry in test [8], in test [10], in test [12] and in [14] was “inactive” in each case. For the same compound, the compound was classed as inactive in test [3], in test [9], in [11] and in test [13].
Take `C=CCNCC=C`: the Potency entry in test [1], in test [2], in test [4], in test [5], in test [6] and in test [7] was “inactive” in each case. The Potency entry in test [8], in test [10], in test [12], in [19], in [14] and in [15] was “inactive” in each case. The call in [3], in test [9], in [20], in [16] and in [17] was inactive.
